# Only some compounds are listed: those with a hit (about 21% of all), similar ones and a draw of the others.
# DT40 TDP1 no CPT = qHTS for Inhibitors of human tyrosyl-DNA phosphodiesterase 1 (TDP1): qHTS in cells in absence of CPT; DT40 Tdp1-/- hTDP1 cells, no CPT, ATP luminescence, 48 h; hit rate 15% among 420,000; Potency, µM (titrated, usually from 46.2 µM), for inactives: at the highest dose activity change, negative = growth inhibition, most hits filed as inhibitors; note: potency is the fitted concentration of half-maximal effect; % is set by controls: 0 for no effect and ±100 for the full control effect; nearly all actives have a fitted effect of over 55% in size
#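 Compound effects on proliferation are scored in DT40 Tdp1-/-;hTDP1 cells in the absence of CPT. ATP levels (CellTiter-Glo luminescence) are recorded after a ≥48 hr, 37 °C incubation.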
# DT40 TDP1 CPT = qHTS for Inhibitors of human tyrosyl-DNA phosphodiesterase 1 (TDP1): qHTS in cells in presence of CPT; hit rate 12% among 420,000; Potency, µM (doses to about 46.2 µM), for the others: top-dose activity change, negative = growth inhibition, most hits filed as inhibitors; AID 686979, 2013; chicken DT40 Tdp1-/-;hTDP1 cells + 20 nM CPT, ATP luminescence, 48 h; note: potency is the fitted concentration of half-maximal effect; % is set by controls: 0 for no effect and ±100 for the full control effect; nearly all actives have a fitted effect of over 55% in size
#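 Chicken DT40 Tdp1-/- cells complemented with human TDP1, 400 cells/well, exposed to compounds plus 20 nM camptothecin for at least 48 h at 37 C; viability read as ATP content by CellTiter-Glo luminescence.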
# DRD3 agonist = qHTS of D3 Dopamine Receptor Agonist: qHTS; D(3) dopamine receptor (Homo sapiens), P35462; D3R DiscoveRx beta-arrestin cells, luminescence, 90 min; max activation, %; hit rate 0.58% among 410,000; AID 652048, 2013; in the data active = max activation above about 30%; note: 0% is about no effect
# Target sequence (P35462 whole entry, looked up): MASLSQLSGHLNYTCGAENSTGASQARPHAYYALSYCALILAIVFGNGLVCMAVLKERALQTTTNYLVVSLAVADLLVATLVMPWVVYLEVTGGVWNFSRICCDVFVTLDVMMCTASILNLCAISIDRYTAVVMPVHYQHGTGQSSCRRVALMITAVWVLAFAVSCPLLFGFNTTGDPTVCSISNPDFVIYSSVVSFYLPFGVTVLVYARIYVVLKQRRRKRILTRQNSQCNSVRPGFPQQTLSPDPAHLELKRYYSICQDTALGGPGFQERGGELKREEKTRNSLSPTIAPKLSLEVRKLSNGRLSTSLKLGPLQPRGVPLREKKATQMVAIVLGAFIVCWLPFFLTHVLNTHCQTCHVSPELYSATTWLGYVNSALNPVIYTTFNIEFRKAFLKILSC
#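 Cells at 1500/well, incubated overnight, then treated with pinned compounds (dopamine as control) for 90 min at 37 degrees C. DiscoveRx reagent added for 30 - 60 minutes at room temperature; luminescence read.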
# D3 antag = qHTS of D3 Dopamine Receptor Antagonist: qHTS. D3R cells, DiscoveRx beta-arrestin luminescence, antagonist mode; active compounds read low. max response, negative = inhibition, %. hit rate 2.5% among 360,000; in the data active = max response below about -50%; inconclusive = no clear call, values can overlap the other calls; note: % is set by controls: 0 for no effect and ±100 for the full control effect
#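 Cells expressing the human receptor were seeded at 1500 cells/well, incubated overnight at 37 degrees C in 5% CO2, then exposed to library compounds with dopamine controls for 90 minutes at 37 degrees C before luminescent detection.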
# IL-1B inflam inh = qHTS for Inhibitors of Inflammasome Signaling: IL-1-beta AlphaLISA Primary Screen; THP-1 LPS/ATP IL-1B secretion, AlphaLISA, 16 h; active compounds read low; activity change, % at 57.5 µM; hit rate 4.7% among 360,000; in the data active = activity change below about -50%; inconclusive = mostly about -30% to -49%; note: % is set by controls: 0 for no effect and ±100 for the full control effect
#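 Secreted IL-1B measured by AlphaLISA bead assay after 16 h compound exposure of THP-1 cells; compounds (final up to 57.5 uM) added 1 h before LPS (250 ng/mL) and ATP (1.25 mM) stimulation; lower signal means less secretion.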
# ClpP mod = qHTS Assay for Activators of ClpP; ATP-dependent Clp protease proteolytic subunit (Bacillus subtilis (strain 168)), P80244; purified B. subtilis ClpP, FRET peptide cleavage, 20 min; Potency, µM (highest dose often 57.5 µM), for inactives: top-dose activity change, negative = active; hit rate 1.9% among 340,000; AID 651965, 2013; active = well fitted falling curve with a large enough effect; inconclusive = small, poorly fitted or top-dose-only effect; inactive = no such curve, though single readings can be large or run the other way; note: potency is the fitted concentration of half-maximal effect; the source files actives as falling curves though it sought activators and does not explain the sign; nearly all actives have a fitted effect of over 65% in size
# Target sequence (P80244 whole entry, looked up): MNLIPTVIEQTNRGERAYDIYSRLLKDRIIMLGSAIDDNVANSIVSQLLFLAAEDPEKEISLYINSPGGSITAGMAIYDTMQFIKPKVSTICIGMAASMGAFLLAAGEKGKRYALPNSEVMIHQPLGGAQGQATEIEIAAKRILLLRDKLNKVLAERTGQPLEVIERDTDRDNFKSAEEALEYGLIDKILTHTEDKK
#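 Buffer: 100 mM Tris/HCl pH8, 100 mM KCl, 0.05% low protease BSA, 2.5% glycerol, 0.01% Tween-20. ClpP 10 microg/mL final; 20 min RT; delta FRET normalized to ADEP and DMSO controls.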
# Active calls of the source: *; ? = inconclusive; / = no result shown; [ ] = remark or other dose. Unless noted, calls come from the whole dose curve; as a rule, active = well fitted inhibition curve with a large enough effect; inconclusive = small, poorly fitted or top-dose-only effect; inactive = flat fitted curve, though single readings scatter.
SMILES,DT40 TDP1 no CPT,DT40 TDP1 CPT,DRD3 agonist,D3 antag,IL-1B inflam inh,ClpP mod
COc1cccc(NC(=O)C2CCN(S(=O)(=O)c3ccc(N4CCCC4=O)cc3)CC2)c1,?,15µM*,5,22,18,0%
COc1ccc(/C=C2/SC(=O)N(NS(=O)(=O)c3ccccc3)C2=S)cc1OC,-14%,-19%,5,-1,-5,0%
O=C(Cn1nc(-c2ccccc2)c2ccccc2c1=O)Nc1cccc(O)c1,-23%,0%,4,4,-52*,/
CCC(C)NC(=O)CN1C(=O)NC2NC(=O)NC21 (stereo not given),2%,-12%,-8,1,-4,1%
OC(c1ccc(-c2ccccc2)cc1)c1ncc(-c2ccc(C(F)(F)F)cc2)[nH]1 (stereo not given),?,?,6,0,-11,-8%
CCn1nc(C)c(Br)c1C(=O)Sc1ccccc1Cl,4.6µM*,3.7µM*,5,-22,-28,/
CNCCNS(=O)(=O)c1cccc2cnccc12,?,18µM*,/,/,/,/
COc1ccc(-n2c(Cc3cccn3C)nnc2SCC(=O)Nc2ccccc2)cc1,0%,-24%,2,-8,-4,-2%
O=C(c1cccnc1)C1CCCN(Cc2ccc3c(c2)CN(C(=O)c2cccs2)CCO3)C1 (stereo not given),?,-7%[9.04 µM],/,/,/,/
COc1ccc(NC(=O)CNC(c2ccccc2)c2ccccc2)cc1Cl,?,?,-5,-14,-18,/
COc1cccc(CNc2nc3ccc(NC(C)=O)cc3s2)c1,-12%,-9%,12,-17,28,/
Cc1noc(NC(=O)c2ccccc2C(F)(F)F)c1C#N,8%,-1%,1,-3,-3,/
COc1ccc(Cl)cc1C(=O)Nc1ccc2c(c1)OCO2,?,-10%,-4,-9,-24,5%
COc1ccc(NC(=O)c2c(C)oc3ccc(O)c(CN4CCN(C)CC4)c23)cc1Cl,18µM*,16µM*,-15,/,/,-1%
CCc1cccc(NC(=O)C2CCN(S(=O)(=O)c3ccc4c(c3)NC(=O)CO4)CC2)c1,?,?,2,27,1,4%
COc1ccccc1NS(=O)(=O)c1cc([N+](=O)[O-])ccc1N/N=C/c1c(C)[nH]c2ccccc12,?,?,-33,-52*,35,0%
CCOc1ccc(CCNC(=O)Cn2c(-c3cccs3)cc3cc(F)ccc32)cc1OCC,13µM*,12µM*,11,/,/,4%
COc1cc(C)ccc1OCCCOc1ccccc1Br,-22%,-10%,4,14,?,-1%
C#CCOCCOCCOCCNc1nc(N2CCN(C(=O)CCCCCCCCCCNC(=O)[C@@H](CCSC)n3cc(CCO)nn3)CC2)nc(N2CCN(C(=O)CCCCCCCCCCNC(=O)[C@H](CCCN=C(N)N)n3cc(C[C@@H](C)CC)nn3)CC2)n1,?,26µM*,-10,-22,-100*,0%
CC(=O)c1cccc(NC(=O)C2CCN(S(=O)(=O)c3ccc4c(c3)oc(=O)n4C)CC2)c1,?,-22%,-5,/,/,-2%
CC(=O)Nc1ccc(/C=C/C(=O)c2ccc3c(c2)OCCO3)cc1,?,?,13,-4,-102*,/
Clc1ccc(NCc2nc3ccccc3n2CCOc2ccccc2)cc1,21µM*,13µM*,3,/,/,4%
O=[N+]([O-])c1ccc(COc2ncnc3ccccc23)cc1,-3%,-2%,-18,-20,-3,/
CCn1c(=O)cc(OCC(=O)NCCC(C)C)c2ccccc21,?,29µM*,-9,-3,-17,-2%
CN(C(=S)NC(=O)C1(C)CC1(Cl)Cl)c1ccccc1 (stereo not given),-3%,5%,3,12,18,-2%
SMILES,DT40 TDP1 no CPT,DT40 TDP1 CPT,DRD3 agonist,D3 antag,IL-1B inflam inh,ClpP mod
COc1ccc(NC(=O)C2Cc3c(-c4ccc5c(c4)OCO5)ccnc3O2)cc1 (stereo not given),8.2µM*,5.2µM*,-7,?,11,4%
CC(=O)OC1CC2C(C)(C)C(=O)[C@@H]3OC3[C@@]2(C)C2CC[C@]3(C)C(=CC(=O)OC3c3ccoc3)[C@]12C (stereo not given in full),-5%,11%,/,/,/,/
Cc1ccccc1NNC(=O)C(=O)NNc1ccccc1C,-16%,-2%,6,-23,27,-2%
Cc1ccc(/C=C/C(=O)N2CCN(S(=O)(=O)c3cccs3)CC2)o1,-7%,5%,3,25,37,-4%
CCCOc1ccc(C(=O)Nc2c(C(=O)c3ccc(C)cc3)oc3ccccc23)cc1,/,/,2,/,/,-4%
COc1ccc(OC)c(NC(=O)C2(C)CCN2C(C)C)c1 (stereo not given),-22%,-18%,10,12,0,1%
Cc1ccccc1NCc1nc2ccccc2n1CCOc1ccccc1,?,?,-2,/,/,-3%
O=C(COC(=O)/C=C/c1ccc2ccccc2n1)NNC(=O)c1ccccc1,26µM*,?,-1,-16,?,-23%
O=C(Nc1ccccc1Cl)N1CCN(c2ccc3nnc(-c4ccc(F)cc4)n3n2)CC1,16µM*,18µM*,3,2,-25,0%
Cc1cccc(-n2ncc3c2CCCC3NC(=O)c2ccc[n+]([O-])c2)c1C (stereo not given),?,12µM*,21,3,20,-3%
COC(=O)[C@]12CCCCC=C1N(Cc1ccccc1)C(=O)[C@H](CC(=O)NCC1CCCCC1)C2,?,16µM*,-10,0,-8,0%
N#Cc1cc(C(=O)c2cc(Br)ccc2O)cn(Cc2ccccc2)c1=O,21µM*,?,3,2,?,/
COc1ccc(NC(=O)c2c(C)oc3ccc(O)c(CN4CCN(Cc5ccccc5)CC4)c23)cc1,12µM*,21µM*,-2,/,/,-2%
COc1ccc(-n2nnnc2C2CCN(S(=O)(=O)c3ccc(NC(C)=O)cc3)CC2)cc1,4.6µM*,5.8µM*,17,/,/,2%
COc1ccc2c(c1)CC(C(=O)Nc1c(C)cc(C)cc1C)CO2 (stereo not given),?,?,3,/,/,-4%
Cc1cc(O)cc2c1O[C@](C)(CCC(=O)O)CC2,-2%,-3%,/,/,/,0%
Cc1ccc(Cn2c(CN3CCC(C(=O)NCc4ccccc4C)CC3)cc3ccccc32)cc1,16µM*,21µM*,-16,/,/,-23%
O=C(NCCc1ccco1)C(=O)NCC1CCCN1S(=O)(=O)c1ccccc1 (stereo not given),4.1µM*,12µM*,-13,14,-5,/
CCCc1nc2c(C)cc(Br)cn2c1Cc1ccccc1C(F)(F)F,23µM*,23µM*,-6,0,39,-5%
Cc1ccc(CNC(=O)CC2Oc3ccccc3NC2=O)cc1 (stereo not given),-17%,-1%,3,/,/,0%

# Assay outcomes deposited in PubChem by National Center for Advancing Translational Sciences (NCATS).
